Results on twelve compounds are retold here after PubChem BioAssay.

The test system of assay [1] is Hepatitis C virus NS3 helicase. Briefly: HCV NS3 helicase inhibitors, primary screen, biochemical, fluorescence polarization, LOPAC1280 library (AID 687035; in the data active = inhibition above about 37%). Conditions: Purified HCV NS3 helicase, Cy5-dT15 ssDNA binding fluorescence polarization; stronger effect = higher value; concentration not given here.
Assay [2] is described as follows: Cy5 fluorescence quenching or enhancement artefacts, artefact control for HCV NS3 helicase inhibitor project, biochemical, LOPAC1280 (AID 687037). Conditions: Cy5-DNA-NS3h complex fluorescence interference counterscreen. (The purpose of a counterscreen is to sort out artefacts and off-target activity.)
A short description of assay [3]: sensitizers of A549 cells to miR-34 induction, primary screen, imaging, A549 dox-inducible miR-34, nuclei and caspase counts (AID 1347080;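 active = compounds whose cell count with miR-34 switched on is under 0.7 times the count with it off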). The conditions noted are these: A549 miR-34 inducible, Hoechst nuclei count, 48 h.
Assay [4] can be described thus: phospholipid biosynthesis inhibitors in animal cells, primary screen, cell-based, LOPAC library, screen 4 (AID 1347384). Conditions: phospholipid biosynthesis inhibition screen, at 10 µM.
Assay [5] can be described thus: viability rescue of complex I mutant cybrids, primary screen, cell-based, galactose medium, ATP luminescence (AID 1645843;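 active = z-score of at least 1.8 in each of two replicates, scored against plate mean and spread of sample wells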;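 also: positive z means more ATP and so rescue of galactose-driven cybrid death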). Conditions: complex I mutant cybrid cells, 72 h, stronger effect = higher value.
The mark [6] stands for this setting: stronger effect = lower value, cell number ratio, induced over uninduced.
[7] abbreviates: measured here: relative caspase fold change +Dox/-Dox.
The mark [8] stands for this setting: measured here: total cells with miR-34 induction, stronger effect = lower value.
Setting [9] is: measured here: total cells without miR-34 induction.

The inhibition is the relative decrease from the control value, in per cent.

The source made the active and inactive calls. Unless noted, no rule for the calls is given here.

For `CCCC(CCC)C(=O)OC1CC2CCC(C1)[N+]2(C)C` (stereo unspecified), in assay [1], the inhibition is 0% (inactive). The fluorescence ratio (interference) in assay [2] was 1.1 (inactive). For the same compound, the fold change in assay [3] (setting [6]) is 0.959 (inactive); in assay [3] (setting [7]), 1.54. Further, the cell count in assay [3] (setting [8]) is 9840; in assay [3] (setting [9]), 10300. In addition, the compound was called inactive in assay [4]. Besides, the z-score in assay [5] is -0.005 (inactive).

Regarding `C=CCNc1ncnc2ccc(Br)cc12`, the inhibition in assay [1] is 0% (inactive). In assay [2], the fluorescence ratio (interference) is 1 (inactive). Besides, the fold change in assay [3] (setting [6]) was 0.949 (inactive); in assay [3] (setting [7]), 0.896. The cell count came out at 7410 in assay [3] (setting [8]) and 7810 in assay [3] (setting [9]). In assay [4], the result was inactive. The z-score in assay [5] was -1.29 (inactive).

On to `CC(C)c1cccc(C(C)C)c1N1C(=O)c2ccc(O)cc2C1=O`, for which the inhibition in assay [1] was 0% (inactive). In assay [2], the fluorescence ratio (interference) was 0.9 (inactive). For the same compound, the fold change in assay [3] (setting [6]) was 1.39 (inactive); in assay [3] (setting [7]) it was 0.841. For the same compound, the cell count in assay [3] (setting [8]) was 1810; in assay [3] (setting [9]) it was 1300. The call in assay [4] was inactive. Moreover, the z-score in assay [5] was 0.3 (inactive).

As to `C[C@](Cc1ccc(O)c(O)c1)(NN)C(=O)O`, in assay [1], the inhibition is -4% (inactive). Also, in assay [2], the fluorescence ratio (interference) is 1 (inactive). Moreover, the fold change in assay [3] (setting [6]) is 0.947 (inactive); in assay [3] (setting [7]) it was 1.36. The figures for the cell count in assay [3] (setting [8]) and in assay [3] (setting [9]) were 9110 and 9620, respectively. Moreover, the compound was classed as inactive in assay [4]. Besides, the z-score in assay [5] was -1.02 (inactive).

Turning to `CN1Cc2sccc2C(c2ccc(O)c(O)c2)C1` (stereo unspecified), the inhibition in assay [1] was -3% (inactive). For the same compound, the fluorescence ratio (interference) in assay [2] was 1 (inactive). The fold change in assay [3] (setting [6]) was 1.06 (inactive); in assay [3] (setting [7]), 2.13. For the same compound, the cell count in assay [3] (setting [8]) worked out at 10300; in assay [3] (setting [9]), 9720. The compound was classed as inactive in assay [4]. Also, the z-score in assay [5] was -1.25 (inactive).

For the compound `O=C1NCc2c1c1c3ccccc3[nH]c1c1[nH]c3ccccc3c21`, in assay [1], the inhibition was -1% (inactive). In addition, in assay [2], the fluorescence ratio (interference) is 1 (inactive). Further, the values for the fold change in assay [3] (setting [6]) and in assay [3] (setting [7]) were 1.15 (inactive) and 0.688, respectively. Also, the cell count in assay [3] (setting [8]) worked out at 1560; in assay [3] (setting [9]) it was 1350. In addition, in assay [4], the outcome was inactive. In addition, the z-score in assay [5] is -0.89 (inactive).

For the compound `Cc1cc(NC2CCCCC2)nc(-n2nc(C)cc2C)n1`, the inhibition in assay [1] is -5% (inactive). Also, the fluorescence ratio (interference) in assay [2] was 1 (inactive). The figures for the fold change in assay [3] (setting [6]) and in assay [3] (setting [7]) were 1.09 (inactive) and 0.728, respectively. The values for the cell count in assay [3] (setting [8]) and in assay [3] (setting [9]) were 9360 and 8610, respectively. For the same compound, the call in assay [4] was inactive. Also, in assay [5], the z-score is -1.04 (inactive).

In the case of `COc1ccc(CCn2nnnc2C2(c3ccc(C)cc3)CC2)cc1`, the inhibition in assay [1] is -4% (inactive). In assay [2], the fluorescence ratio (interference) is 1.1 (inactive). Besides, the results for the fold change in assay [3] (setting [6]) and in assay [3] (setting [7]) were 1.09 (inactive) and 0.893, respectively. Further, the cell count turned out to be 8770 in assay [3] (setting [8]) and 8010 in assay [3] (setting [9]). The compound was called inactive in assay [4]. Further, the z-score in assay [5] is -0.23 (inactive).

Regarding `COc1ccc2c(c1)CCC1C2CC[C@@]2(C)C1CC[C@@H]2NCCCCCCN1C(=O)CCC1=O` (stereo partly specified), in assay [1], the inhibition is -3% (inactive). Further, in assay [2], the fluorescence ratio (interference) was 1 (inactive). The fold change is 1.08 (inactive) in assay [3] (setting [6]) and 0.876 in assay [3] (setting [7]). In addition, the cell count in assay [3] (setting [8]) was found to be 8060; in assay [3] (setting [9]), 7440. Also, in assay [4], the result was inactive. Besides, the z-score in assay [5] was -1.29 (inactive).

`CCCCC#Cc1nc(NC)c2ncn([C@@H]3O[C@H](CO)C(O)[C@@H]3O)c2n1` (stereo partly specified): in assay [1], the inhibition is -2% (inactive). Moreover, the fluorescence ratio (interference) in assay [2] was 1 (inactive). Moreover, the fold change in assay [3] (setting [6]) is 1.02 (inactive); in assay [3] (setting [7]) it was 2.24. Also, the cell count in assay [3] (setting [8]) was determined as 10300; in assay [3] (setting [9]), 10100. Besides, in assay [4], the compound was called inactive. Besides, the z-score in assay [5] was 0.245 (inactive).

In the case of `O=c1ccc2c(OCCCCc3ccccc3)c3ccoc3cc2o1`, in assay [1], the inhibition was 0% (inactive). Also, in assay [2], the fluorescence ratio (interference) was 1 (inactive). Besides, the fold change in assay [3] (setting [6]) was 1.08 (inactive); in assay [3] (setting [7]), 1.92. The cell count in assay [3] (setting [8]) came to 8160; in assay [3] (setting [9]), 7580. Further, the result in assay [4] was inactive. Besides, the z-score in assay [5] is -0.515 (inactive).

Regarding `Nc1ccc(-c2ccc3ccccc3n2)cc1`, the inhibition in assay [1] is -2% (inactive). Besides, the fluorescence ratio (interference) in assay [2] was 1 (inactive). Besides, the fold change was 1.1 (inactive) in assay [3] (setting [6]) and 1.06 in assay [3] (setting [7]). The cell count was found to be 7600 in assay [3] (setting [8]) and 6930 in assay [3] (setting [9]). Further, the call in assay [4] was inactive. In addition, in assay [5], the z-score is -1.29 (inactive).
